Compound activity as filed in PubChem BioAssay.
This is a sample that favours compounds with a hit; in the whole collection about 5.4% have one here.
RORgamma inh – qHTS for inhibitors of ROR gamma transcriptional activity. Nuclear receptor ROR-gamma (Mus musculus), P51450. Drosophila S2 Gal4-RORgamma UAS-luciferase reporter, 20 h. Potency, µM (series often up to 53.6 µM), usual class: inhibitors. actives 5.4% (n = 310,000). AID 2551, 2010; also: nearly all actives have a fitted effect of over 60% in size
Target sequence (P51450 whole entry, looked up, the tested form may be a part): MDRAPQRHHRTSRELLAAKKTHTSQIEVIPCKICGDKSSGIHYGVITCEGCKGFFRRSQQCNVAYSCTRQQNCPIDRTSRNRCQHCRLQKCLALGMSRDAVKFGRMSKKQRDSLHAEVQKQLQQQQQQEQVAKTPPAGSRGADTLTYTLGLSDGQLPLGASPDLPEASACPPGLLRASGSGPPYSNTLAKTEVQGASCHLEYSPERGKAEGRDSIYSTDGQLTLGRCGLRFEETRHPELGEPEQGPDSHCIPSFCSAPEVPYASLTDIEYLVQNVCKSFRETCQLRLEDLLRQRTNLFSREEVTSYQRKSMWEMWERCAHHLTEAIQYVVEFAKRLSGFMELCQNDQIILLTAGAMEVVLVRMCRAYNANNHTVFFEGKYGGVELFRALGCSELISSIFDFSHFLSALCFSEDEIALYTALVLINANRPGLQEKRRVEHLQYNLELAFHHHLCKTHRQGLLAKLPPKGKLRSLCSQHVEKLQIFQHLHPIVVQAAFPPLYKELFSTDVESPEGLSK
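In this cell-based reporter format, copper sulfate (700 uM final) drives Gal4–ROR gamma fusion expression from a metallothionein promoter in Drosophila Schneider cells; compounds preincubated 1 hr, reporter read after 20 hr at ambient temperature.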
p53 reactivation – qHTS assay for re-activators of p53 using a Luc reporter | H1299 p53-A138V BP100-luciferase reporter, luminescence, 24 h | Potency, µM (titrated, usually from 92.2 µM), most hits filed as activators | actives 0.063% (n = 320,000) | AID 504706, 2011; also: nearly all actives have a fitted effect of over 45% in size
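H1299 (p53-null), stable ts p53-A138V + BP100-Luc; 1000 cells/well, Opti-MEM/10% FBS; cpd 4 pt, 1:5; 24 h, 37 deg C, 5% CO2; detection reagent 10 min RT; luminescence.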
CtBP-E1A blk – qHTS Assay for Inhibitors of the CtBP/E1A Interaction. CtBP / adenovirus E1A interaction (AlphaScreen). AlphaScreen GST-E1A/His-CtBP binding, 1536-well; stronger effect = lower value. activity change, % (test concentration not listed). actives 0.49% (n = 340,000). AID 651724, 2012; in the data active = activity change below about -65%; inconclusive = mostly about -30% to -63%
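AlphaScreen with 125 nM GST-E1A and 125 nM His-CtBP (5X stocks) in Tris pH 8.0, 300 mM NaCl, BSA, Tween 20, TCEP. Compounds preincubated 2 h at 37 deg C, then glutathione donor/nickel acceptor beads added for 1 h at 37 deg C in dark.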
Gal4-VP16 FLuc – VP16 counterscreen qHTS for inhibitors of ROR gamma transcriptional activity. Drosophila S2 Gal4-VP16 UAS-luciferase, luminescence, 20 h. Potency, µM (doses to about 53.6 µM), actives largely listed as inhibitors. actives 3.5% (n = 310,000). AID 2546, 2010;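 also: Gal4-VP16 expression switched on by copper sulfate through the metallothionein promoter; nearly all actives have a fitted effect of over 50% in size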
Six1-Eya2 blk – qHTS Assay for Inhibitors of the Six1/Eya2 Interaction | Homeobox protein SIX1 (Homo sapiens) + Protein phosphatase EYA2 (Homo sapiens), … | AlphaScreen GST-Six1/His-Eya2 binding, biochemical; stronger effect = lower value | activity change, % (no concentration beside the values) | actives 0.56% (n = 360,000); in the data active = activity change below about -65%; inconclusive = mostly about -30% to -63%
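AlphaScreen with GST-Six1 and His-Eya2 (5X mix: 250 nM and 500 nM), glutathione donor and nickel acceptor beads; buffer 50 mM Tris pH 8.0, 300 mM NaCl, 1 mM TCEP; 1 h at 37 C in the dark.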
Each line names hits and unclear results; the compound was inactive in the other large screens. Unless noted, calls follow the shape of the dose curve; as a rule, active = well fitted curve in the direction sought with a large enough effect; inconclusive = small, poorly fitted or top-dose-only effect, or another doubt; inactive = no such curve, though single readings can be large; an effect the other way counts as inactive or inconclusive.

COc1ccc(OC)c(Nc2nc(-c3sc(N)nc3C)cs2)c1	CtBP-E1A blk -68, Six1-Eya2 blk inconclusive
O=C(CSc1ccccc1C(=O)O)NCc1ccccc1	none
CCCn1c(NCc2ccccn2)nc2ccccc21	RORgamma inh 14.1µM
C[C@@H](CO)NC(=O)c1ccc2c3n(nc2c1)-c1ccccc1CO3	RORgamma inh 6.3µM, Gal4-VP16 FLuc inconclusive
CC(=O)NC(c1ccc2ccccc2c1)c1ccc2cccnc2c1O (stereo not drawn)	RORgamma inh 5µM, CtBP-E1A blk -66, Gal4-VP16 FLuc 1.6µM, Six1-Eya2 blk -89 (no result: p53 reactivation)
C/C(=N\NC(=O)c1ccccc1C)c1cccc([N+](=O)[O-])c1	none
Cc1ccc2nc(CCCc3nc4ccc(C)cc4[nH]3)[nH]c2c1	none
CC(C)(C)c1ccc(N2C[C@@H](COc3ccc(C(=O)O)cc3)CC2=O)cc1	none (no result: p53 reactivation, CtBP-E1A blk, Six1-Eya2 blk)
C/C(CC(=O)Nc1ccc(Cl)cc1Cl)=N\NC(=O)c1ccncc1	RORgamma inh inconclusive, Gal4-VP16 FLuc 18µM (no result: CtBP-E1A blk)
CCC(C)c1ccc(C(C)NC(=S)NC2CCCCC2)cc1 (stereo not drawn)	RORgamma inh 2.8µM, Gal4-VP16 FLuc 2µM
CCn1c(NC(=O)c2cccs2)nc2ccccc21	RORgamma inh 0.71µM, Gal4-VP16 FLuc 1.1µM
COc1cccc([C@@H]2Oc3ccc(Br)cc3C(=O)[C@H]2OC(=O)Nc2ccc(C)c(Br)c2)c1	none (no result: p53 reactivation, CtBP-E1A blk, Six1-Eya2 blk)
Cc1ccc2nc(-c3ccccn3)c(Nc3ccccc3C)n2c1	RORgamma inh 14µM, CtBP-E1A blk -91, Six1-Eya2 blk inconclusive
S=c1[nH]nc(-c2cccc(Cl)c2)n1/N=C/c1ccc(-c2ccccc2Br)o1	RORgamma inh 0.79µM
COc1ccc(/C=N/OCC(=O)N=Nc2c(O)[nH]c3ccc(Br)cc23)cc1OC	Gal4-VP16 FLuc inconclusive
BrC(=C\c1ccccc1)/C=N/Nc1ccc2nncn2n1	CtBP-E1A blk inconclusive
Cc1cccc(C(=O)N[C@H](C(=O)Nc2ncc(C)s2)C(C)C)c1	none
COc1ccc(-c2n[nH]c(=S)n2-c2ccc(C)cc2)cc1	RORgamma inh 0.89µM, Gal4-VP16 FLuc 10µM
CCOC(=O)CN1NC2(CCCCCC2)NC1=S	RORgamma inh 7.1µM
COCCCNC(=S)NNC(=O)C1CC1c1ccc(C(C)(C)C)cc1 (stereo not drawn)	RORgamma inh 4.47µM (no result: CtBP-E1A blk)
O=C(Nc1ccc(NC(=O)C2CC2)cc1)c1ccco1	p53 reactivation inconclusive
S=C1NCCc2ccccc2C1c1ccccc1Cl (stereo not drawn)	RORgamma inh 7.9µM, Gal4-VP16 FLuc 3.5µM
CCCn1c(N)c(C(=O)COC(=O)c2c(C)noc2C)c(=O)n(C)c1=O	none
CC(C)CO/N=C1/[C@H]2O[C@@H]2[C@@H](O)[C@H]2[C@H]1CCn1c(=O)n(C)c(=O)n12	none (no result: p53 reactivation, CtBP-E1A blk, Six1-Eya2 blk)
CNC[C@H](O)[C@H](O)[C@H](O)[C@H](O)CO	none (no result: p53 reactivation, CtBP-E1A blk, Six1-Eya2 blk)
O=C(NNc1c2ccccc2nc2ccccc12)c1ccc(Cl)cc1	none
Cc1cc(C(=O)NNC(=S)NC2CCCCC2)cs1	RORgamma inh 3.2µM, Gal4-VP16 FLuc inconclusive
Cc1ccccc1C(=O)Nc1nnc(-c2ccncc2)o1	RORgamma inh 2.82µM, Gal4-VP16 FLuc 5.01µM
COc1ccc(CCNC(=O)Cc2cccc(C(F)(F)F)c2)cc1OC	none
Cc1ccc(NC(=O)c2nc(S(=O)(=O)Cc3ccccc3)ncc2Cl)cc1	RORgamma inh inconclusive, Gal4-VP16 FLuc 2.2µM
O=C(Nc1ccccc1C(=O)N1CCOCC1)c1ccc(Br)cc1	none
Cc1nnc(N/N=C/c2ccc(-c3ccc(Br)cc3)o2)n1N	RORgamma inh 3.2µM, Gal4-VP16 FLuc 8.9µM
COC(=O)NC(CC(C)=O)c1ccccc1 (stereo not drawn)	none (no result: p53 reactivation, CtBP-E1A blk, Six1-Eya2 blk)
